Compound activity as filed in PubChem.
Shiga inhibitor: inhibitors of Shiga toxin in Vero cells; Vero cells, Shiga toxin protein synthesis inhibition reporter; inhibition, % at 38.7 µM; hit rate 9.2% among 290,000; AID 2315; in the data active = inhibition mostly above about 28%, no sharp cut-off; inactive = mostly below about 43%; note: 0% is about no effect
Pf growth 96h: P. falciparum growth inhibition at 96 hour, primary screen for plastid delayed-death inhibitors; hit rate 6.9% among 320,000; Potency, µM (series often up to 28.7 µM), inactives show at the highest dose activity change, negative = inhibition, actives largely listed as inhibitors; P. falciparum luciferase reporter growth, 96 h; note: potency is the fitted concentration of half-maximal effect; % is set by controls: 0 for no effect and ±100 for the full control effect
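Luminescence readout: decreased luciferase signal marks inhibited growth of reporter-expressing P. falciparum in infected red cells (2% hematocrit, 0.05% parasitemia final), exposed to compound two generations (96 h, 37 C, 5% CO2).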
SARS PLP yeast: blocks SARS-CoV papain-like protease in a yeast assay; AID 485353; hit rate 0.19% among 330,000; Potency, µM (titrated, usually from 32.9 µM), inactives show at the highest dose activity, positive = growth rescue, actives largely listed as activators; S. cerevisiae expressing SARS-CoV PLpro, growth rescue; calls by dose curve; note: potency is the fitted concentration of half-maximal effect; 0% is about no effect; nearly all actives have a fitted effect of over 55% in size
CHX counter: counter-screen hit for Shiga toxin inhibitors, cycloheximide; cell reporter, cycloheximide protein synthesis inhibition counterscreen; max response, %; hit rate 12% among 300,000; in the data active = max response mostly above about 13%, no sharp cut-off; inactive = mostly below about 14%; note: read at 38.3 µM for the half of the compounds with a filed dose; 0% is about no effect
NS1 function inh: blocks influenza NS1 protein function; Potency, µM (highest dose often 46.1 µM), inactives show top-dose activity, positive = more growth; hit rate 0.4% among 270,000; AID 2326; calls by dose curve; note: potency is the fitted concentration of half-maximal effect; actives are rising curves; nearly all actives have a fitted effect of over 50% in size
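A cell-based growth assay was used: compounds that relieve NS1-induced slow growth of budding yeast raise OD600. Assay medium was yeast nitrogen base with ammonium sulphate and -URA supplement, pH 6.0, with 2% galactose.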
Pf growth 48h: inhibits P. falciparum growth in the first generation, 48 h; P. falciparum luciferase growth in erythrocytes, 48 h; Potency, µM (titrated, usually from 28.7 µM), without a hit: at the top dose activity change, negative = inhibition, hits mostly inhibitors; hit rate 5.9% among 310,000; AID 504832; note: potency is the fitted concentration of half-maximal effect; % is set by controls: 0 for no effect and ±100 for the full control effect
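Luciferase-expressing parasites in RBCs, 2% Hct / 0.1% parasitemia final; RPMI 1640 + 0.5% Albumax; 37 C, 5% CO2, one generation; luminescence read-out, lower signal = inhibition.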
* = called active by the depositor; ? = inconclusive; . = not tested or not shown; [ ] = another dose, or the depositor's remark. Compounds with a hit are over-represented: about 21% of the library has one in this group of screens. Unless noted, calls come from the whole dose curve; as a rule, active = well fitted inhibition curve with a large enough effect; inconclusive = small, poorly fitted or top-dose-only effect, or another doubt; inactive = no such curve, though single readings can be large or run the other way.

SMILES	Shiga inhibitor	Pf growth 96h	SARS PLP yeast	CHX counter	NS1 function inh	Pf growth 48h
Cc1nc2ccc(C(=O)Nc3cccc([N+](=O)[O-])c3)cc2s1	101*	1%	-3%	30*	-5%	?
COC(=O)c1ccc(C(=O)OC)c(NC(=O)CN2CCN(c3ccccc3OC)CC2)c1	-5	-19%	5%	6	-25%	13µM*
CC(C)c1ccc(/C=C/C(=O)NC(=S)NN2CCOCC2)cc1	15	12µM*	18%	17*	?	10%
Cc1cccc(N2CCN(C(=O)/C=C/c3cccs3)CC2)c1C	64*	-7%	-70%	44*	.	-27%
CCN(CC)S(=O)(=O)c1cccc2c(N(C)C)cccc12	-8	?	-12%	-4	-17%	?
Cc1ccc(F)c(CNC(=O)C2CCC(=O)N(CCCN3CCCC3=O)C2)c1F (centres undefined)	12	31%	6%	27	10%	3%
COc1cc(/C=C/c2noc(-c3ccccc3O)n2)ccc1OC(C)=O	42*	473%	-1%	15*	-3%	281%
CCOCCCn1c(=NC(=O)c2ccco2)c(C(=O)OCC)cc2c(=O)n3cccc(C)c3nc21	-7	?	0%	-3	8%	0%
Cc1ccc(NC(=O)c2cc(S(=O)(=O)N3CCOCC3)c(Br)s2)cc1	4	?	-31%	5	5%	-17%
CC(=O)c1cccc(NS(=O)(=O)c2ccc(-c3cc(C)no3)s2)c1	3	1%	10%	-5	0%	14%
Cc1cccc(NC(=S)NC(C)C(c2ccccc2)N2CCN(C)CC2)c1C (centres undefined)	-6	-25%	-2%	-6	.	?
COc1cccc(/C=N/c2nc3ccccc3n2C)c1O	33	18%	0%	20*	-1%	60%
Oc1ccccc1OCCOc1ccccc1OCCOc1ccccc1O	41	?	-4%	9.8*	-53%	?
O=C(Cc1c(F)cccc1Cl)N/N=C/c1cccnc1	1	50%	0%	2	10%	?
O=C(c1ccccc1)N1CCN(C(=O)c2nn3c(C(F)(F)F)cc(-c4ccco4)nc3c2Br)CC1	18	0%	0%	3	3%	10µM*
COc1cc(NC(=O)c2c(F)cccc2F)c(Cl)cc1Cl	-6	8%	2%	-2	.	-12%
COc1ccccc1NS(=O)(=O)c1cc(C(=O)NCCC(C)C)ccc1F	-6	-24%	0%	-4	5%	-22%
CCC(=O)Nc1nc2ccc(S(C)(=O)=O)cc2s1	25	?	6%	14	2%	15%
CCOC(=O)C1=C(C)NC(=O)C(C#N)C1c1ccco1 (centres undefined)	-13	?	9%	8	?	-18%
CCCCc1ccc(NC(=O)CSC2=NN3CCCC(=O)N=C3S2)cc1	21	2.1µM*	-1%	17	-7%	-4%
O=C1CSC(c2ccccc2)N1c1cccnc1 (centres undefined)	-14	-13%	0%	-3	4%	2%
O=C(Nc1ccccc1C(=O)NCc1ccccc1)c1ccco1	13	13µM*	-7%	-2	-37%	-23%
CCc1nnc(NS(=O)(=O)c2ccc(NC(=O)c3ccccc3O)cc2)s1	-4	-48%	0%	-7	8%	3%
O=C(c1cc(COc2cccc(C(F)(F)F)c2)on1)N1C[C@@H]2CCC[C@H]1C2	77*	25%	-5%	34*	-62%	?
COc1ccccc1NS(=O)(=O)c1cc(N/C(=N\S(=O)(=O)c2ccccc2)c2ccc(F)cc2)ccc1Cl	-4	13µM*	-1%	4	-11%	9.3µM*
c1ccc2c(-c3nnc(SCc4cn5ccccc5n4)o3)c[nH]c2c1	15	12µM*	-6%	7	-1%	.
Cc1ccc(CNC(=O)COC(=O)c2ccc(S(=O)(=O)N3CCCCCC3)cc2)cc1	.	5%	1%	.	.	-8%
CCCCCc1nnc(NC(=O)OCCC)s1	27	.	-10%	14*	-67%	25%
O=C(CSc1nc2ccccc2[nH]1)c1ccco1	106*	39%	0%	28*	-12%	82%
Cc1cccc(NC(=O)CNC(=O)Cc2ccc3c(c2)OCCO3)c1C	.	?	4%	.	.	?
